This passage reports AC50 and outcome results from PubChem BioAssay (EPA / NIEHS).

Test [1] in a line: ACEA_AR_agonist_AUC_viability: ACEA Biosciences xCELLigence Real-Time Cell Analysis on Androgen Receptor Agonism for Viability (AID 2283775).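 For AC50: viability read 80 hours after compound addition.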 The gist of the method: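 22Rv1 cells; impedance growth kinetics; 8-pt 1:4 dilutions from 100 uM top final, ≤0.5% DMSO; n = 2; 80 h read; AUC viability, loss-of-signal vs DMSO.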
The nature of test [2]: ACEA_AR_antagonist_AUC_viability: ACEA Biosciences xCELLigence Real-Time Cell Analysis on Androgen Receptor Antagonism for Viability (AID 2283776).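 Note: 22Rv1 human prostate cancer cells growing on impedance electrode plates; area under impedance growth curve at 80 h after dosing as viability; hits lower the growth signal relative to DMSO meaning cytotoxicity.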 The gist of the method: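 Real-time electrical impedance tracks 22Rv1 proliferation after continuous compound exposure (top 100 uM final, 1:4 steps, 8 concentrations). The 80 h area-under-curve serves as the cytotoxicity readout relative to DMSO.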

Test [3] is described as follows: ACEA_ER_AUC_viability: ACEA Biosciences xCELLigence Real-Time Cell Analysis on Estrogen Receptor Agonism for Viability (AID 2283782).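 Note: hit means loss of impedance signal meaning reduced cell growth or viability.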 The gist of the method:
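Viability endpoint: reduced impedance area under the curve relative to DMSO, recorded by real-time electrode sensing over ~80 h of continuous exposure. Duplicate plates of T47D in hormone-depleted medium; eight concentrations, 1:4 dilutions, 100 uM maximum.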

In test [4] the target is AR (gene 367) (UniProt P10275). Briefly: ACEA_AR_agonist_80hr: ACEA Biosciences xCELLigence Real-Time Cell Analysis on Androgen Receptor Agonism for Proliferation (AID 2283783).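 Note: hits increase impedance growth signal above DMSO baseline.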 The essentials: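 Eight concentrations, 1:4 serial dilution from a 100 uM final top, in biological duplicate. Impedance-based real-time growth of 22Rv1 cells after overnight baseline, recorded hourly and read at 80 hours. Controls: testosterone, MG132, assay media.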

Test [5] addresses AR (gene 367) (UniProt P10275). The experiment in a line: ACEA_AR_antagonist_80hr: ACEA Biosciences xCELLigence Real-Time Cell Analysis on Androgen Receptor Antagonism for Proliferation (AID 2283787).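 Note: 22Rv1 human prostate cancer cells with growth followed by electrical impedance; hits lower the impedance growth signal relative to DMSO.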 The essentials:
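Impedance-based real-time growth of 22Rv1 prostate cells, read 80 h after dosing. Eight concentrations, 1:4 series, top 100 uM final (0.5% DMSO), n = 2; signal decrease scored against DMSO.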

In test [6] the target is zebrafish Estrogen Receptor (ESR1), esr1 (gene 259252) (UniProt P57717). Briefly: ATG_zfER1_XSP1: Attagene TRANS-FACTORIAL Multi-Species (XSP1) HepG2 Assay for zebrafish Estrogen Receptor (ESR1) (AID 2283772). The gist of the method:
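Trans-activation readout: transfected zebrafish ER-Gal4 drives a UAS reporter in human HepG2 liver cells. After 24 h compound exposure (medium containing 3 nM 6-alpha-fluorotestosterone), induced reporter transcripts were quantified by RT-PCR with capillary electrophoresis, relative to DMSO.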

The subject of test [7] is zebrafish Estrogen Receptor (ESR2B), gene 317733. Briefly: ATG_zfER2b_XSP1: Attagene TRANS-FACTORIAL Multi-Species (XSP1) HepG2 Assay for zebrafish Estrogen Receptor (ESR2B) (AID 2283773). The gist of the method: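 Medium contained 3 nM 6-alpha-fluorotestosterone. Reporter mRNA induction by exogenous zebrafish ER2b-Gal4 chimera was read 24 h post-dose in transiently transfected HepG2 cells, using RT-PCR, fluorescent labelling, HpaI digestion and capillary electrophoresis.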

In test [8] the test system is frog Estrogen Receptor (ESR1), gene 398734. Briefly: ATG_frER1_XSP1: Attagene TRANS-FACTORIAL Multi-Species (XSP1) HepG2 Assay for frog Estrogen Receptor (ESR1) (AID 2283777). The essentials: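 HepG2 cells transiently transfected with GAL4-UAS reporter units and frog ER–Gal4 chimera were dosed for 24 h with 3 nM 6-alpha-fluorotestosterone present. Reporter mRNA was measured by RT-PCR and capillary electrophoresis; gain of signal fitted versus DMSO.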

For test [9], the system named is zebrafish Estrogen Receptor (ESR2A), gene 317734. Briefly: ATG_zfER2a_XSP1: Attagene TRANS-FACTORIAL Multi-Species (XSP1) HepG2 Assay for zebrafish Estrogen Receptor (ESR2A) (AID 2283778). The essentials:
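Reporter transcripts were quantified by RT-PCR, 6-FAM labelling, HpaI digestion and capillary electrophoresis after 24 h dosing. The cells were HepG2 transiently carrying a zebrafish ER2a–Gal4 construct plus multiplexed UAS reporters; medium contained 3 nM 6-alpha-fluorotestosterone.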

The target in test [10] is chicken Estrogen Receptor (ESR1), ESR1 (gene 396099) (UniProt P06212). Briefly: ATG_chERa_XSP1: Attagene TRANS-FACTORIAL Multi-Species (XSP1) HepG2 Assay for chicken Estrogen Receptor (ESR1) (AID 2283779). The essentials:
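Trans-activation of an exogenous chicken ERα–Gal4 chimera read as reporter transcript (RT-PCR, fluorescent labeling, capillary electrophoresis) after 24 h compound exposure of transfected HepG2; medium held 3 nM 6-alpha-fluorotestosterone. Positive-direction fit against DMSO.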

Test [11] relates to turtle Estrogen Receptor (ESR1), gene 101933533. Briefly: ATG_trERa_XSP1: Attagene TRANS-FACTORIAL Multi-Species (XSP1) HepG2 Assay for turtle Estrogen Receptor (ESR1) (AID 2283781). The essentials: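 Transactivation measured 24 h post-dose as reporter mRNA (RT-PCR, fluorescent capillary electrophoresis) from an NR-Gal4 turtle ER construct in HepG2. Medium included 3 nM 6-alpha-fluorotestosterone; increase over DMSO fitted.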

The target of test [12] is human Androgen Receptor (AR), AR (gene 367) (UniProt P10275). The experiment in a line: ATG_hAR_XSP1: Attagene TRANS-FACTORIAL Multi-Species (XSP1) HepG2 Assay for human Androgen Receptor (AR) (AID 2283785). The protocol:
ATG_XSP1_multi-species_TRANS is a cell-based, multiplexed assay created by modifying the existing Attagene TRANS-FACTORIAL system to include a panel of nuclear receptors from some or all the following species: human (Homo sapiens), mouse (Mus musculus), frog (Xenopus laevis), zebrafish (Danio rerio), chicken (Gallus gallus), and turtle (Chrysemys picta). The ECOTOX-FACTORIAL format uses HepG2, a human liver cell line, with measurements taken at 24 hours after chemical dosing in a 24-well plate. Xsp1 included 3 nM 6-alpha-fluorotestosterone to partially stimulate the androgen receptor.ATG_hAR_XSP1 is one of 29 assay components measured or calculated from the ATG_XSP1_multi-species_TRANS assay. It is designed to make measurements of mRNA induction, a form of inducible reporter, as detected with fluorescence intensity signals by Reverse transcription polymerase chain reaction (RT-PCR) and Capillary electrophoresis technology.The assay endpoint ATG_hAR_XSP1 was analyzed in the positive analysis fitting direction relative to DMSO as the negative control and baseline of activity. […] Furthermore, this assay endpoint can be referred to as a primary readout, because this assay has produced multiple assay endpoints where this one serves a reporter gene function. […]

The subject of test [13] is turtle Androgen Receptor (AR), gene 101947425. Briefly: ATG_trAR_XSP1: Attagene TRANS-FACTORIAL Multi-Species (XSP1) HepG2 Assay for turtle Androgen Receptor (AR) (AID 2283786). The essentials: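 Partial androgen stimulation is provided by 3 nM 6-alpha-fluorotestosterone in a multi-species trans-factorial panel expressing a turtle AR–GAL4 fusion in HepG2. After 24 h, reporter mRNA is measured by RT-PCR and capillary electrophoresis and fitted upward against DMSO.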

The target of test [14] is Estrogen receptor beta (Homo sapiens) (UniProt Q92731). Briefly: ATG_hERb_XSP1: Attagene TRANS-FACTORIAL Multi-Species (XSP1) HepG2 Assay for human Estrogen Receptor (ESR2) (AID 2283788). The essentials: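 HepG2 cells transiently transfected with multiplexed GAL4-UAS reporter units carrying chimeric human ERβ-Gal4; 24 h compound exposure with 3 nM 6-alpha-fluorotestosterone present. Reporter mRNA quantified by RT-PCR, FAM labelling and capillary electrophoresis; gain-of-signal fitted versus DMSO.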

Test [15] can be described thus: STM_H9_NormalizedViability: Cytotoxicity Assessment at 120 hours in the Stemina devTOX quickPredict H9 human embryonic stem cell (hESC)-based Assay (AID 2283784). The gist of the method:
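Viability endpoint: background-corrected CellTiter-Fluor RFU expressed relative to the 0.1% DMSO mean on each plate. Undifferentiated H9 cells were treated with daily re-dosing and media change, and loss of signal was fitted.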

Structures are written as SMILES. Records with an inconclusive call do not appear. The source made the active and inactive calls. Rule for the calls: active = hit-call score of the fitted dose curve at least 0.9, where 1 is the maximum; inconclusive = response in the unintended direction; inactive = score below 0.9.

AR (gene 367), sequence (P10275 whole entry, looked up): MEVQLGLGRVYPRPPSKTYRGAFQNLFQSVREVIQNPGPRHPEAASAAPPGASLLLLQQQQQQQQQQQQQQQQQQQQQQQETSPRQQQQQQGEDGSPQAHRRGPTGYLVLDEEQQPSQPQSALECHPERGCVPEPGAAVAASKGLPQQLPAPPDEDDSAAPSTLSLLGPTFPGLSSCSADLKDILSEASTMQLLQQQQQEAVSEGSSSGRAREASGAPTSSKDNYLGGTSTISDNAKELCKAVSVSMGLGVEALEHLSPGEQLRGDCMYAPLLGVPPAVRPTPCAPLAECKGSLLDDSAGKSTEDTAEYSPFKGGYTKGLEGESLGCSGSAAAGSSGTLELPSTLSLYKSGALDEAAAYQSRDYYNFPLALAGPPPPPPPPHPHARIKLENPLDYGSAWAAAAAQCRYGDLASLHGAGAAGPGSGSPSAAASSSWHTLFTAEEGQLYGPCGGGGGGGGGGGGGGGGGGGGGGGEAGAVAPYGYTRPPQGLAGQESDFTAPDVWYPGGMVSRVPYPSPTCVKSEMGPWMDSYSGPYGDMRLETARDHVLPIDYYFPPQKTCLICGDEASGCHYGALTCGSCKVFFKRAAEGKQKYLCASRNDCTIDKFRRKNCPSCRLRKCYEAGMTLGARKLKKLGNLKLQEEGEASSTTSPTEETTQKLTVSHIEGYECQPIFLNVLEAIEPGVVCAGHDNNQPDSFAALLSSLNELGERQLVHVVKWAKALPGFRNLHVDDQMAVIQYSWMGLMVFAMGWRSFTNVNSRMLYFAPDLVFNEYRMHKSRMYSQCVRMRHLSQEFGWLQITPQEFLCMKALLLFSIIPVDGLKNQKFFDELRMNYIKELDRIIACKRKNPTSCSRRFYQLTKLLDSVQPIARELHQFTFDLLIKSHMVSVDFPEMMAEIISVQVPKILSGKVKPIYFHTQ
chicken Estrogen Receptor (ESR1), ESR1 (gene 396099), sequence (P06212 whole entry, looked up, the tested form may be a part): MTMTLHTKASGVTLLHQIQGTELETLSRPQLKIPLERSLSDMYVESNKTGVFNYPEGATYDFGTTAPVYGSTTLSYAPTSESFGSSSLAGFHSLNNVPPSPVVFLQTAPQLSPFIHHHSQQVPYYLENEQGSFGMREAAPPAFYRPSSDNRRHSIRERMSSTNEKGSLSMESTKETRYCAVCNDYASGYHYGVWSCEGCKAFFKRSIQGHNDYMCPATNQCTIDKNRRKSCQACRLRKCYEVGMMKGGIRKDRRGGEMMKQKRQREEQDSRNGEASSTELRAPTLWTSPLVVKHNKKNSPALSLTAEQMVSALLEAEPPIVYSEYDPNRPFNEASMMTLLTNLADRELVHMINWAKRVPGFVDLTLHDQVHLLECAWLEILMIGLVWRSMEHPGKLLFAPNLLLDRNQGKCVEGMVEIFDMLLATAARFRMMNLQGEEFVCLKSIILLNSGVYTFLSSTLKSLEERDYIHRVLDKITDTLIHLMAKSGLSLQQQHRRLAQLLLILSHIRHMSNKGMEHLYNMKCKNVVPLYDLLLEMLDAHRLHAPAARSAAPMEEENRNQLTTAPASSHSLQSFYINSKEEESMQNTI
zebrafish Estrogen Receptor (ESR1), esr1 (gene 259252), sequence (P57717 whole entry, looked up, the tested form may be a part): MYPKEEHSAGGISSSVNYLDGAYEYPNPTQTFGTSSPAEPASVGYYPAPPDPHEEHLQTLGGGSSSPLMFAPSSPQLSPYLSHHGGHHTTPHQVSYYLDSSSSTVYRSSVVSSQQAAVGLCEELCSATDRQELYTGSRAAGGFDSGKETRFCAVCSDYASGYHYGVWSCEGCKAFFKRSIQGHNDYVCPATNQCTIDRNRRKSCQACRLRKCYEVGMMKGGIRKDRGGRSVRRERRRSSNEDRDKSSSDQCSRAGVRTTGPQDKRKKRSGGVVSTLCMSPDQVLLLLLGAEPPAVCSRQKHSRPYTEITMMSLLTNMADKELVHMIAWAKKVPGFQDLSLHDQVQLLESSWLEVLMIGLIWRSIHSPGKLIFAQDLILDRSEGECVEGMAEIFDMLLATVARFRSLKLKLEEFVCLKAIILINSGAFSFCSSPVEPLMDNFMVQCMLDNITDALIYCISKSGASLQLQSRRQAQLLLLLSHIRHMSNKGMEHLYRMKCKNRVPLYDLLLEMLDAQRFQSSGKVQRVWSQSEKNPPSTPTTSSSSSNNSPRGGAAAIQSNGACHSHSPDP
human Androgen Receptor (AR), AR (gene 367), sequence (P10275 whole entry, looked up): as the sequence (P10275 whole entry, looked up) above
Estrogen receptor beta (Homo sapiens), sequence (Q92731 whole entry, looked up, the tested form may be a part): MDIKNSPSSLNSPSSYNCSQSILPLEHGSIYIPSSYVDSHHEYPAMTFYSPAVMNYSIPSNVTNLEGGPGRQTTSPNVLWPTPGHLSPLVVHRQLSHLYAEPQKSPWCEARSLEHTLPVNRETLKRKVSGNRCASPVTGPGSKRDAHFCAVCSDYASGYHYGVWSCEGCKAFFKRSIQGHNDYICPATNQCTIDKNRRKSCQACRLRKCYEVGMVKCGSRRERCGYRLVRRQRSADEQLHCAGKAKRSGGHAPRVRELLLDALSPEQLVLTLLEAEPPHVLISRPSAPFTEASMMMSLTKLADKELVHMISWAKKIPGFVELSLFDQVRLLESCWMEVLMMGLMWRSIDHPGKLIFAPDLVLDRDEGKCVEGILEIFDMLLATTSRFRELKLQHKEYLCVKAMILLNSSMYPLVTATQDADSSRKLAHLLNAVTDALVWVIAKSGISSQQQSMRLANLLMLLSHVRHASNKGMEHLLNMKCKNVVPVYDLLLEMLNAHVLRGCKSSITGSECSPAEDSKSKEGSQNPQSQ

For the compound `CC(C)(OOC(C)(C)c1ccccc1)c1ccccc1`, the AC50 in test [1] is 17.2 µM (active); in test [2], 24.5 µM (active); in [3], 77.1 µM (active); in test [5], 26.6 µM (active). In test [4], the call was inactive.

On to `Cc1ccc(N=C=O)cc1N=C=O`, for which the AC50 in test [1] was 25.1 µM (active).

With `Nc1ccc(N=Nc2ccccc2)cc1`, the AC50 in test [1] is 50 µM (active); in test [3], 5.24 µM (active). For the same compound, the outcome in test [2] was inactive.

Regarding `CCCSC(=O)N(CCC)CCC`, the result in [1] and in test [2] was inactive.

Turning to `CN(C)c1ccc(C(=O)c2ccc(N(C)C)cc2)cc1`, the results for the AC50 in test [1] and in [3] were 9.27 µM (active) and 1.51 µM (active), respectively.

Consider `CCC12COCN1COC2`, for which the outcome in [1] was inactive.

As for `C[C@]12C=CC3=C4CCC(=O)C=C4CC[C@H]3[C@@H]1CC[C@@H]2O`, the compound was called inactive in test [6], in test [7], in [8], in test [9], in [10] and in [11]. Besides, the compound was classed as inactive in test [5] and in test [14]. Moreover, the AC50 in [4] was 0.000293 µM (active); in [12] it was 0.00447 µM (active); in test [13] it was 0.00552 µM (active).

Regarding `C[N+](C)(C)CC1CO1` (stereo unspecified), the result in test [1], in [2], in test [3] and in test [5] was inactive. The AC50 in test [15] was 24 µM (active).

As to `CC(C)N(Cc1ccccc1)C(=O)C(C)(C)C`, the call in test [1], in test [2] and in test [5] was inactive.

As for `O=C(Nc1ccccc1)c1ccccc1I`, the outcome in test [1], in test [2], in test [3] and in test [5] was inactive.

With `O=[N+]([O-])C(Br)(CO)CO`, the AC50 in test [1] was 29.5 µM (active); in test [2], 39 µM (active); in [3] it was 32.7 µM (active); in test [5] it was 30.6 µM (active). In test [4], the compound was called inactive.

In the case of `Cc1ccc([N+](=O)[O-])cc1`, the result in test [1] and in [2] was inactive.

In the case of `CCOc1cccc(C2(N3CCN(c4ccccc4)CC3)CCC(C)CC2)c1` (stereo unspecified), the compound was called inactive in test [1], in test [2] and in test [3].

For `CC(O)CCO` (stereo unspecified), the call in test [1], in [2] and in [3] was inactive.

With `CCCCCCCCCCCCCN1CC(C)OC(C)C1` (stereo unspecified), the result in test [1], in [2] and in [15] was inactive.

For `c1ccc(C2CO2)cc1` (stereo unspecified), the outcome in test [1] and in [2] was inactive.

For `Oc1ccc2ccc3cccc4ccc1c2c34`, the AC50 is 83.3 µM (active) in test [1], 74.6 µM (active) in test [2] and 79.6 µM (active) in test [3]. Moreover, the outcome in test [15] was inactive.

Turning to `[As]#[In]`, the result in test [1] and in test [2] was inactive.
